Assay outcomes (PubChem)
Sampled rows, rich in hits. Any-hit rate of the full collection: about 4.6%.
Peg3 promoter = Peg3 promoter-driven luciferase inhibitors, primary screen, cell-based, HeLa, luciferase luminescence; 1.7% of 360,000 active; HeLa PEG-Prom luciferase reporter, overnight; inhibition, % at 20 µM;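 active = inhibition of at least 50% at 20 µM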
CF NFkB block = inhibitors of PAF-induced NF-kB signaling, primary screen, cell-based, GFP fluorescence, uHTS; KKLEB NF-kB-GFP reporter, GFP fluorescence overnight; inhibition, % at 5 µM; 0.86% of 360,000 active; AID 588850, 2011;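 active = at least 50% inhibition at 5 µM, scaled per plate between neutral and stimulator controls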;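 also: PAF is a Pseudomonas aeruginosa culture filtrate used as stimulus; plate controls were PAF-stimulated DMSO wells for no effect and unstimulated DMSO wells for full effect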
ABHD5-PLIN5 inh = ABHD5-PLIN5 interaction inhibitors, primary screen, cell lysate, split luciferase complementation, luminescence. Perilipin-5 (Homo sapiens) + 1-acylglycerol-3-phosphate O-acyltransferase ABHD5 (Homo …. 0.78% of 360,000 active. Split G. princeps luciferase complementation, 4 h. inhibition, % at 4 µM. AID 602281, 2012;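 active = inhibition above the mean inhibition across every tested compound plus 3 SD, cut at about 22% in these data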;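 also: 0% = DMSO only wells and the 100% control is not disclosed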
Target sequence (Q00G26 whole entry, looked up): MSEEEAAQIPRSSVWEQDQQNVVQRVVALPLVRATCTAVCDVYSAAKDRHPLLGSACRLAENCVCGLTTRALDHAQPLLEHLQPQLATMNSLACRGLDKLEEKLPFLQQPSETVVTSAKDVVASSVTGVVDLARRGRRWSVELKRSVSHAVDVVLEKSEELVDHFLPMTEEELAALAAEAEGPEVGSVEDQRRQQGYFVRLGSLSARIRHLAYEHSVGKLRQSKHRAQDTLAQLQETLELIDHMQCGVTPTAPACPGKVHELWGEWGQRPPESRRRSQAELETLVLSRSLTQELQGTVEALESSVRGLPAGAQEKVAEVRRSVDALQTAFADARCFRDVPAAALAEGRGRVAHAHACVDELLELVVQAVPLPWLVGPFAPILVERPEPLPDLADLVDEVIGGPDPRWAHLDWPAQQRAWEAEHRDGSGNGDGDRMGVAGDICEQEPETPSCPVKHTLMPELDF
Target sequence (Q8WTS1 whole entry, looked up): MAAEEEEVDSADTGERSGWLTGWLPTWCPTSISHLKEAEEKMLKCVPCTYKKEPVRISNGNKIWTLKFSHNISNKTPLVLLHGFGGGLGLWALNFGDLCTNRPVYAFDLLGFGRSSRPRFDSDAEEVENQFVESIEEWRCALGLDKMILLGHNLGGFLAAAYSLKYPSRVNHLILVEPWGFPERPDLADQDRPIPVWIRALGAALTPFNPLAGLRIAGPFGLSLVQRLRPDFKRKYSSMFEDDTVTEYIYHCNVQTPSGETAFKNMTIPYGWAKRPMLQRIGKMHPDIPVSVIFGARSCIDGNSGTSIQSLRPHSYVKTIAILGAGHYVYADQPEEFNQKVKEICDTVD
HIF-2a block = HIF-2a reporter inhibitors, primary screen, luminescence, 786-0 RCC cells; 786-0 RCC cells HIF-2a reporter, luciferase luminescence, overnight; inhibition, % at 18.8 µM; 0.72% of 360,000 active;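 active = inhibition of the luminescence signal of 40% or more relative to plate controls, in a single-dose primary screen at 18.75 µM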
Mdm2 MdmX PPI = inhibitors of human Mdm2-MdmX association, primary screen, cell-based, luminescence, split luciferase, SaOS-2, uHTS | 3% of 330,000 active | AID 485346, 2010 | Protein Mdm4 (Homo sapiens) + E3 ubiquitin-protein ligase Mdm2 (Homo sapiens), … | inhibition, % at 8 µM | SaOS-2 split-luciferase Mdm2/MdmX complementation;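 active = inhibition of at least 50% at 8 µM in the primary screen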
KKLEB tox = cytotoxicity in KKLEB CF airway cells, primary screen, cytotoxicity control for CF NF-kB inhibitor project, cell-based, uHTS, fluorescence assay plates | 0.36% of 360,000 active | KKLEB CF airway cells viability, ATPlite luminescence, overnight; active compounds read low; cells stimulated with P. aeruginosa culture filtrate | AID 602141, 2011 | activity change (cytotoxicity), % at 5 µM;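 active = corrected activity change at or below -50% at 5 µM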
CF NFkB conf = inhibitors of PAF-induced NF-kB signaling, retest, confirmation, cell-based, GFP fluorescence, single concentration | inhibition, % at 5 µM | shares compounds with CF NFkB block | KKLEB CF airway cells, overnight | 64% of 1,300 active; in the data active = inhibition above about 40%;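 also: stimulus PAF is a Pseudomonas aeruginosa filtrate and not platelet activating factor; plate controls were DMSO wells with stimulus for no effect and unstimulated DMSO wells for full effect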
* = called active by the depositor; i = inactive; . = not tested or not shown.

SMILES	Peg3 promoter	CF NFkB block	ABHD5-PLIN5 inh	HIF-2a block	Mdm2 MdmX PPI	KKLEB tox	CF NFkB conf
CC1(C(=O)NS(=O)(=O)Cc2ccccc2C(F)(F)F)CCN1C(=O)C/C=C/c1ccccc1 (stereo not drawn)	5.8	0.6	2.5	3.7	.	-15.6	.
C=CCSc1nc2ccccc2n1C(=O)/C=C/c1ccc(OC)c(OC)c1	104.4*	91.9*	9.3	-34.6	.	-41.8	103.4*
O=[N+]([O-])c1ccc(N2CCOCC2)cc1O	10.0	-13.6	-0.7	2.4	27.1	7.9	.
C=CC[C@@H](CC(=O)N[C@@H](CO)Cc1ccccc1)C(=O)NC[C@H](OC(=O)[C@@H](CC=C)Cc1ccc(F)cc1)c1ccccc1	22.3	18.1	-0.9	8.9	48.7	-22.4	.
CC[C@@]1(c2cccc(C)c2)C(=O)N(C(=O)OC)N1C(=O)OC	17.3	54.1*	3.5	18.8	16.5	-24.9	22.3
Cc1ccc(-n2cc(C(=O)c3cc(Cl)ccc3O)cc(C#N)c2=O)cc1	37.1	0.3	0.0	21.0	-1.3	-9.9	.
C=C(C(=O)c1ccccc1)C(C)C(=C)C(=O)c1ccccc1	104.3*	56.6*	22.4*	91.0*	.	-36.9	i
CCOCCCn1c(=N)c(C(=O)NCc2ccc3c(c2)OCO3)cc2c(=O)n3ccccc3nc21	.	.	.	.	14.1	.	.
COc1nc(-c2ccc(C)cc2)ccc1-c1noc(-c2cccnc2)n1	-14.2	52.8*	2.2	-5.7	25.8	-32.1	19.2
COc1cc(Br)c(C(=O)c2nccc3cc(OC)c(OC)cc23)cc1OC	8.4	59.7*	-6.5	24.9	24.4	-13.9	13.6
O=C(NCc1ccccc1)C(c1cccc2ccccc12)n1c(=O)c(-c2cc3ccccc3[nH]2)nc2ccccc21 (stereo not drawn)	.	.	8.2	-4.5	.	.	.
O=C1Cc2c([nH]c3ccc(Br)cc23)-c2ccccc2N1	94.8*	85.4*	5.8	i	.	-25.4	105.6*
COc1ccc2c(c1O)C(=O)c1ccccc1C2=O	.	.	.	.	-3.1	.	.
CCOC(=O)COc1ccc(S(=O)(=O)Nc2ccc3c(c2)OCCO3)cc1	2.5	9.4	-0.6	16.8	33.6	3.1	.
Oc1ccc(C[C@H]2CNC(=S)N2CC2CCCN2C[C@H](Cc2ccccc2)N2C[C@H](Cc3ccc(O)cc3)N(CC3CCCCCC3)C2=S)cc1 (stereo partly drawn)	44.7	57.6*	4.1	-37.2	.	-23.9	41.5*
c1nc(N2CCOCC2)c2c3c(sc2n1)CCCC3	13.1	55.0*	-3.3	24.1	33.6	-23.2	70.4*
Cc1cccn2c(=O)c3cc(S(=O)(=O)c4ccc(F)cc4)c(=N)n(Cc4ccco4)c3nc12	31.3	75.5*	20.2	8.7	8.5	9.7	5.4
O=[N+]([O-])/C(Cl)=C(/NCCO)C(Cl)=C(Cl)Cl	5.4	-17.5	10.8	-2.3	.	1.4	.
O=C(CNC1CCCCC1)Nc1cccc(C(F)(F)F)c1	-7.9	6.0	0.4	0.2	-4.0	-3.6	.
O=S1(=O)CC=C(CSC(=S)NC2CCS(=O)(=O)C2)C1 (stereo not drawn)	56.9*	51.4*	-30.1	38.2	30.5	-11.1	95.8*
CCn1c(SCC(=O)N/N=C/C(C)=C/c2ccco2)nnc1-c1ccccc1	9.2	3.8	6.8	9.0	5.1	-29.4	.
C=C1C[C@@]23CCC4[C@@](C)(CCC[C@@]4(C)C(=O)OC)C2CC[C@]1(OC(C)=O)C3 (stereo partly drawn)	5.0	50.7*	-5.1	-88.2	9.5	-27.6	0.8
Oc1ccc(C[C@H]2CNC(=S)N2CC2CCCN2C[C@H](Cc2ccc(O)cc2)N2C[C@H](Cc3ccc(O)cc3)N(CC3CCCCC3)C2=S)cc1 (stereo partly drawn)	43.1	58.6*	15.1	-36.2	.	-13.3	59.3*
N#CC(C#N)c1ccnc2ccccc12	9.9	58.3*	1.0	-0.4	.	-13.6	45.8*
NS(=O)(=O)c1ccc(CCNC(=O)c2cc3ccccc3oc2=O)cc1	-2.9	7.5	1.9	11.0	7.6	11.8	.
CC(=O)N1CC(=O)N=C1SCC(=O)Nc1nc(C)c(-c2ccccc2)s1	-47.4	50.9*	14.0	-90.8	7.8	19.8	60.2*
